This is a sample that favours compounds with a hit; in the whole collection about 3.3% have one here.
NPSR antagonist: antagonists of human neuropeptide S receptor cAMP signaling; Q6W5P4; CHO-NPSR cells, cAMP TR-FRET, antagonist mode; Potency, µM (top dose mostly 38.3 µM), without a hit: at the highest dose activity change, negative = inhibition, usual class: inhibitors; 220,000 compounds, 1% hits; AID 1461; further: nearly all actives have a fitted effect of over 50% in size
Target sequence (Q6W5P4 whole entry, looked up): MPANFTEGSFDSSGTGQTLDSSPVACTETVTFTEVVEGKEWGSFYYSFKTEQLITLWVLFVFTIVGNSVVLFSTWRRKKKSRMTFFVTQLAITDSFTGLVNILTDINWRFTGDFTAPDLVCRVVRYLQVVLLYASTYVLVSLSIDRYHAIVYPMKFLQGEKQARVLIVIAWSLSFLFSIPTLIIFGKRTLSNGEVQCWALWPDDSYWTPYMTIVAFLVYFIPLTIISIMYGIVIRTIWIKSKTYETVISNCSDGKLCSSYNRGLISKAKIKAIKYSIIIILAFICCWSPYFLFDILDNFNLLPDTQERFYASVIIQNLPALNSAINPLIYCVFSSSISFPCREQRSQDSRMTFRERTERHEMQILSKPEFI
KinaseGlo FLuc: Kinase-Glo luciferase inhibition (counter-screen). 200,000 compounds, 0.28% hits. Q27757. Kinase-Glo luciferase, ATP luminescence, 8 min. Potency, µM (highest dose often 38.3 µM), for the others: at the top dose activity change, negative = inhibition, usual class: inhibitors. AID 1379; further: nearly all actives have a fitted effect of over 60% in size
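Inhibition of Kinase-Glo luciferase light generation was assessed at 10 uM ATP in pH 7.2 imidazole buffer, with luminescence measured after eight minutes at ambient temperature.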
Tau fluor cs: counter-screen for tau fibril formation inhibitors. tau K18 P301L Alexa594 fluorescence, heparin fibrillization. Potency, µM (doses to about 57.7 µM), without a hit: at the highest dose activity change, negative = decrease. 280,000 compounds, 0.93% hits; further: nearly all actives have a fitted effect of over 55% in size
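Human K18 P301L tau (15 uM unlabeled plus 0.24 uM Alexa 594-labeled, final) in 100 mM sodium acetate pH 7 was mixed with compound and 20 uM heparin and incubated 6 hr at 37 C.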
Tau fibril FP: inhibitors of human tau fibril formation. K18 P301L tau heparin fibrillization, Alexa594 FP, 6 h. Potency, µM (top dose mostly 57.7 µM), without a hit: top-dose activity, negative = inhibition, most hits filed as inhibitors. 280,000 compounds, 0.39% hits. AID 1468; further: nearly all actives have a fitted effect of over 55% in size
Target sequence (P10636 561-689 P618L limits assumed): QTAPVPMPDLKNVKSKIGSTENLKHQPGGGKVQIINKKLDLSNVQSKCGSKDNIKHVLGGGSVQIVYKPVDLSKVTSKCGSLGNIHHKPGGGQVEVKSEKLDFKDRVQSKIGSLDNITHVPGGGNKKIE
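K18 P301L tau (15 uM unlabeled/0.24 uM Alexa 594-labeled, final) + compound + heparin 20 uM final; 100 mM NaOAc pH 7; 6 hr 37 C; ThT 30 uM final added, 1 hr RT; FP ex 555/em 632 nm.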
Tau fibril ThT: inhibitors of human tau fibril formation, thioflavin T binding; AID 1460; recombinant tau K18 P301L (four-repeat tau fragment), heparin-induced fibrillization, ThT fluorescence; Potency, µM (titrated, usually from 57.4 µM), for inactives: at the top dose activity, negative = inhibition, actives largely listed as inhibitors; 270,000 compounds, 2.1% hits; further: nearly all actives have a fitted effect of over 55% in size
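Aggregation was driven by heparin (20 uM final) acting on recombinant tau […] bearing P301L in 100 mM sodium acetate pH 7; fibrils were detected with Thioflavin T.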
* marks the source's active call; other numbers are inactive results; ? = inconclusive; . = not tested or not shown; ! = not active in a repeat; [ ] = dose if it differs, or a comment. The call rests on the fitted dose curve; in most records, active means well fitted curve in the direction sought with a large enough effect; inconclusive means small, poorly fitted or top-dose-only effect, or another doubt; inactive means no such curve, though single readings can be large; an effect the other way counts as inactive or inconclusive. On the % scale 0 is the no-effect control and ±100 the full control effect; potency means the concentration at half of the fitted maximal effect.

SMILES | NPSR antagonist | KinaseGlo FLuc | Tau fluor cs | Tau fibril FP | Tau fibril ThT
O=c1ccc2[n+]([O-])c3ccc(O)cc3oc-2c1 | ? | . | 2µM*[fluorescent] | 32.1% | 12.6µM*
O=C1C(=C(O)c2ccccc2)C(=O)c2ccccc21 | -12.6%[46.1 µM] | -2.4% | -21.7% | ? | ?
Cc1c(C(=O)N2CCc3ccccc3C2)oc2ccc(S(=O)(=O)N3CC(C)CC(C)C3)cc12 (stereo unspecified) | -48.4% | 0.4% | -6.3% | -1.0% | -6.7%
COc1ccc(C2NC3=C(CCCC3)C(C#N)(C#N)C2(C#N)C#N)cc1 (stereo unspecified) | -17.7%[46.1 µM] | 2.1% | ? | ? | 25.1µM*
Nc1[nH]c(=O)[nH]c(=O)c1N=Nc1cccc(Cl)c1 | 31.3% | -0.3% | 0.3% | 0.5% | 7.4%
Cc1cc(C)n(-c2cc(C(C)(C)C)nc3c(-c4ccccc4)cnn23)n1 | ? | . | -10.8% | 4.9% | -8.3%
O=C(CCNS(=O)(=O)c1ccc2c(c1)CCN2C(=O)C1CC1)N1CCN(c2ccc(F)cc2)CC1 | . | . | -4.2% | 13.4% | -16.9%
CC(C)(C)NC(=O)C(c1ccc(O)cc1)N(C(=O)Cn1nnc(-c2ccc(F)cc2)n1)c1ccccc1F (stereo unspecified) | 12.6µM* | 1.5% | -20.3% | -1.8% | -8.0%
O=C(O)c1cccc(S(=O)(=O)Nc2ccc3[nH]c(=O)[nH]c3c2)c1 | 1.6% | . | ? | -12.4% | ?
Cc1nnsc1C(=O)N/N=C/c1ccc2ccccc2c1O | 6.3%[46.1 µM] | . | -20.3% | ? | 3.16µM*
O=C(CC1Nc2cccc3cccc(c23)NC1=O)Nc1ccc(F)cc1 (stereo unspecified) | -11.4% | 0.3% | 8.91µM*![quencher] | 6.9% | ?
Cc1cc(C)n(-c2nc(NC(C)(C)C)nc(NC(C)(C)C)n2)n1 | -4.4%[46.1 µM] | -1.5% | -1.4% | -4.0% | -4.0%
NC(=S)N/N=C\c1c[nH]c2ccccc12 | . | -4.6%[7.66 µM] | . | . | .
C=CCNC(=S)N/N=C/c1ccc(-c2cc(Cl)ccc2Cl)o1 | -0.4%[46.1 µM] | -2.0% | 2.7% | -2.7% | ?
Cc1ccc(CNC(=O)c2cc(C)nc3c2c(C)nn3-c2ccc(C)cc2)cc1 | . | . | -12.1% | -12.7% | 3.0%
CCC1CN(C(=O)N2CCC(C(=O)N3CCN(c4ccccc4)CC3)CC2)c2ccccc2O1 (stereo unspecified) | . | . | 11.2µM*[quencher] | ? | ?
CCNC(=S)N=Nc1c(O)[nH]c2ccc([N+](=O)[O-])cc12 | -40.8% | 0.1% | -13.2% | 5.9% | ?
O=Cc1[nH]c2ccccc2c1N(C(=O)CCl)c1ccccc1 | ? | . | -26.8% | ? | 31.6µM*
COc1ccc(-c2noc(CNC(=O)c3ccc(OC)cc3OC)n2)cc1 | . | . | -20.8% | -11.1% | ?
Cc1ccc(OCC(=O)Nc2ccc3nc(Nc4cccc(Cl)c4)cc(C)c3c2)cc1 | . | . | ? | -10.0% | -10.7%
CCC1CN(C(=O)N2CCC(C(=O)NCc3ccco3)CC2)c2ccccc2O1 (stereo unspecified) | . | . | 3.55µM*[quencher] | ? | 16.5%
Cc1noc(NS(=O)(=O)c2ccc(NC(=O)Nc3ccc(Cl)c(Cl)c3)cc2)c1C | -7.5%[46.1 µM] | 0.0% | 11.2µM*[quencher] | ? | ?
CCN1CCN(c2ccc(N=Cc3ccc(O)cc3O)cc2)CC1 | -7.9% | -1.4% | ? | ? | 15.8µM*
O=C(Cc1ccc(Nc2nc3ccc(Br)cc3[nH]2)cc1)NCCc1cccs1 | ? | 8.7% | 15.8µM*[quencher] | ? | ?
O=C(O)C1Nc2c(C(=O)N3CCOCC3)cccc2C2C=CCC12 (stereo unspecified) | -6.2%[46.1 µM] | -11.0% | ? | ? | 14.1µM*
SMILES | NPSR antagonist | KinaseGlo FLuc | Tau fluor cs | Tau fibril FP | Tau fibril ThT
Cn1ccc2cc(NC(=O)Nc3cccnc3)ccc21 | . | -1.6% | 14.1µM*[quencher] | ? | ?
O=c1c2oc3ccccc3c2n(Cc2ccc(Cl)cc2)c(=O)n1Cc1ccc2c(c1)OCO2 | . | . | -15.7% | -4.8% | -2.4%
Cc1nn(-c2ccccc2)c(Cl)c1/C=C1\SC(=S)N(C)C1=O | -16.1% | 0.0% | -29.9% | ? | ?
CCC(=O)Nc1nc(C)c(-c2csc(Nc3ccccn3)n2)s1 | 21.8% | -0.3% | ? | ? | 14.1µM*
COc1ccc(CNc2ncnc3c2[nH]c2cc(OC)c(OC)cc23)cc1 | -35.5% | . | 10µM*[quencher] | ? | ?
S=C(NCc1ccc(Cl)c(Cl)c1)Nc1ccc2c(c1)OCO2 | -14.8% | 4.4% | 15.8µM*[quencher] | ? | ?
C=CCn1c(-c2cc(-c3ccccc3)sc2N)n[nH]c1=S | 15.3% | . | ? | 16.4% | ?
COc1ccc(-c2nc(N=Nc3ccc(O)cc3)n[nH]2)cc1 | -15.0% | -0.5% | -20.2% | 0.9% | 2.82µM*
Cc1ccc(N2C(=O)CC(c3ccccc3F)C3=C2COC3=O)cc1Cl (stereo unspecified) | . | . | -17.4% | -5.0% | -9.5%
O=c1c2ccccc2cnn1CCOc1ccccc1 | -0.3% | 8.91µM* | 5.1% | 2.4% | -7.1%
COC(=O)c1cc(NC(=O)c2cc(-c3ccccc3Cl)oc2C(F)(F)F)ccc1N1CCOCC1 | -27.7% | . | 12.6µM*[quencher] | ? | .
COc1ccc2cc(CNc3ccccc3)c(=O)n(CC(=O)Nc3ccc(C)cc3C)c2c1 | . | . | -19.8% | ? | 9.2%
CC1CCN(c2ccc(NC(=S)NC(=O)c3ccc(-c4cccc([N+](=O)[O-])c4)o3)cc2)CC1 | -7.1%[46.1 µM] | -1.7% | ? | -4.2% | 2µM*
Fc1cccc(NC(=S)NCCc2ccccc2)c1 | -35.4% | -1.3% | ? | ? | -9.1%
COc1ccc(-c2nc(S(=O)(=O)c3ccc(C)cc3)c(NCc3ccccc3)o2)cc1 | . | . | -9.1% | -1.8% | ?
CCCCOc1ccc(CNC(=O)c2ccc(NC(=O)N3CCCCc4ccccc43)cc2)cc1 | . | . | -1.3% | 1.0% | 3.1%
O=C(/C=C/c1ccc(N2CCCCC2)c([N+](=O)[O-])c1)c1ccc(S(=O)(=O)N2CCCC2)cc1 | -18.0% | -3.5% | -28.1% | ? | 10µM*
COC(=O)C1C(O)C(C)C(O)C(C)(O)/C=C\C=C(/C)C(=O)Nc2c(C)c(OC(C)=O)c3c(c2O)C(=O)C(C)=C2OCOC(=C23)/C(C)=C/C(C)(O)C(O)C(C)C1O (stereo unspecified) | 3.5% | . | 3.98µM*[quencher] | ? | .
Cc1cccc(OCCNc2cc(N3CCN(C)CC3)ccc2[N+](=O)[O-])c1 | 9.2% | 1.1% | ? | -12.5% | ?
N#C/C(=C\c1ccc(N2CCCC2)c([N+](=O)[O-])c1)c1nc2ccccc2[nH]1 | -4.1%[46.1 µM] | -3.8% | ? | -4.8% | 2µM*
CCC1=C(OC(=O)N(CC)CC)N2C(=O)OC(=NCC3CC3)[C@]2(C)[C@H]2C1=CC[C@H]1C(=O)N(c3ccccc3)C(=O)[C@H]12 | . | -1.6% | -21.7% | 1.8% | ?
CCCCCC(=O)Nc1nc(C)c(-c2csc(Nc3ccccc3OC)n2)s1 | -22.8%[46.1 µM] | -2.3% | 11.2µM*[quencher] | ? | ?
O=C(O)/C=C\c1ccc(O)c(O)c1 | . | 2.6%[17.1 µM] | . | . | .
Cc1ccc2c(c1)N=C(c1ccccc1)CC(C(Cl)Cl)=N2 | ? | . | ? | ? | 15.8µM*
